{"source": "PubChem BioAssay AID1745848", "about": "(National Center for Advancing Translational Sciences (NCATS), 2022)", "note": "Out of some 2,100 compounds screened, about 940 (45%) were called active. Not shown: some 48% with an inconclusive outcome. Calls come from the whole dose curve; as a rule, active = well fitted inhibition curve with a large enough effect; inconclusive = small, poorly fitted or top-dose-only effect; inactive = no such curve, though single readings can be large or run the other way. The set was probably picked from earlier hits. The list shows a part of the results. Potency is the fitted concentration of half-maximal effect."}
{"experiment": "Confirmatory qHTS for Inhibitors of ATXN expression; note: nearly all actives have a fitted effect of over 65% in size", "conditions": "ATXN2-luciferase reporter cells, luminescence, 24 h; series mostly up to 11.5 µM", "summary_of_the_method": "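Cells carrying ATXN2-luciferase reporter exposed 24 h at 37 C to compound. Viability then read by CellTiter-Fluor (25 uM GF-AFC, 30 min), followed by SteadyGlo luminescence; medium-only wells set 100% inhibition.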"}
{"smiles": "NC(Cc1ccc(C(F)(F)F)cc1)c1csc(Nc2nccc(C(F)(F)F)n2)n1", "note": "(configuration not stated)", "Potency": "3.55 µM (active)"}
{"smiles": "Cc1[nH]c2ccccc2c1SCc1nnc(SCc2ccc(Cl)cc2)n1C", "Potency": "31.6 µM (active)"}
{"smiles": "CCOC(=O)c1ccc(NC(=O)c2nc[nH]c2C(=O)N[C@H](C)c2ccccc2)cc1", "Potency": "inactive"}
{"smiles": "CCc1nc2ccccc2c(C(=O)OCC(=O)Nc2cccc(S(=O)(=O)NC3=NCCCCC3)c2)c1C", "Potency": "17.8 µM (active)"}
{"smiles": "COc1cc(OC)cc(-c2cc3nc(C)c(CCC(=O)NCc4ccccc4)c(C)n3n2)c1", "Potency": "4.47 µM (active)"}
{"smiles": "COc1ccc(C(=O)c2sc(Nc3ccccc3)nc2N)cc1OC", "Potency": "28.2 µM (active)"}
{"smiles": "O=C(N/N=C\\c1cc(Br)ccc1O)c1ccc(S(=O)(=O)N2CCCCC2)cc1", "Potency": "0.794 µM (active)"}
{"smiles": "COc1ccc(Cc2nnc(N/N=C/c3ccc(O)cc3)[nH]c2=O)cc1OC", "Potency": "0.631 µM (active)"}
{"smiles": "CC[C@]12c3[nH]c4ccc(Cl)cc4c3CCN1C(=O)[C@@H](CC(=O)NCC13CC4CC(CC(C4)C1)C3)C[C@@H]2C(=O)N1CCN(C(=O)c2ccco2)CC1", "Potency": "3.55 µM (active)"}
{"smiles": "Cc1cc(N/N=C/c2ccccc2[N+](=O)[O-])nc(-n2nc(C)cc2C)n1", "Potency": "3.16 µM (active)"}
{"smiles": "COc1ccccc1N1CCN(Cc2ccc(O)c3ncccc23)CC1", "Potency": "0.562 µM (active)"}
{"smiles": "O=C(CCCN1C(=O)/C(=C/c2ccccc2Cl)SC1=S)NNC(=O)c1ccc(Cl)cc1", "Potency": "3.55 µM (active)"}
{"smiles": "CCCCC(=O)NC(c1ccccc1Cl)c1ccc2cccnc2c1O", "note": "(configuration not stated)", "Potency": "2 µM (active)"}
{"smiles": "O=C(N/N=C/c1c(O)ccc2ccccc12)c1cccnc1", "Potency": "3.16 µM (active)"}
{"smiles": "O=C(NCc1ccco1)c1ccc(-c2cccc(Cl)c2)o1", "Potency": "inactive"}
{"smiles": "COc1ccc2c(-c3ccc(S(N)(=O)=O)cc3)c(-c3ccc(S(C)(=O)=O)cc3)sc2c1", "Potency": "28.2 µM (active)"}
{"smiles": "COC(=O)c1ccc2c(c1)C(C)(C)C(/C=C/c1ccc(OC)c(OC)c1OC)=[N+]2C", "Potency": "3.55 µM (active)"}
{"smiles": "Clc1ccc2c(NCc3ccccc3)ccnc2c1", "Potency": "15.8 µM (active)"}
{"smiles": "Nc1ccc(Oc2ccccc2-c2ccccc2)cc1", "Potency": "2 µM (active)"}
{"smiles": "Cc1ccc2[nH]c(=O)c(CN(CCCN(C)C)C(=O)Nc3cccc(Cl)c3)cc2c1", "Potency": "22.4 µM (active)"}
{"smiles": "COc1cc(/C=N/Nc2snc(SC)c2C#N)cc(OC)c1OC", "Potency": "3.16 µM (active)"}
{"smiles": "O=C(Nc1ccccc1C(=O)Nc1nnc(C(F)(F)F)s1)c1ccccc1Cl", "Potency": "3.55 µM (active)"}
{"smiles": "COc1cc(OC)c(OC)cc1/C=C1\\CC(C)C/C(=C\\c2cc(OC)c(OC)cc2OC)C1=O", "note": "(configuration not stated)", "Potency": "14.1 µM (active)"}
{"smiles": "Oc1ccc(N2CCN(c3ccnc4cc(Cl)ccc34)CC2)cc1", "Potency": "15.8 µM (active)"}
{"smiles": "COc1ccc(F)cc1-c1cc(NC=O)c2ncc(-c3cccc(C(=O)N(C)C)c3)n2c1", "Potency": "3.55 µM (active)"}
{"smiles": "O=C(Nc1ccc[n+](CC(=O)c2cccc3ccccc23)c1)c1ccccc1", "Potency": "3.55 µM (active)"}
{"smiles": "OC(c1cc(F)cc(Cl)c1)c1ncc(-c2cccc(C(F)(F)F)c2)[nH]1", "note": "(configuration not stated)", "Potency": "3.16 µM (active)"}
{"smiles": "CN(CC(=O)Nc1cccc(F)c1)CC(=O)Nc1cccc2ccccc12", "Potency": "inactive"}
{"smiles": "OC(CN1CCCCC1)Cn1c2ccc(Cl)cc2c2cc(Cl)ccc21", "note": "(configuration not stated)", "Potency": "3.16 µM (active)"}
{"smiles": "Cc1ccc(C(C)C)c(OCc2ccc(C(=O)N/N=C/c3ccc(O)c(O)c3)cc2)c1", "Potency": "2.51 µM (active)"}
{"smiles": "C/C(=C\\C(=O)c1ccc(Br)cc1)NNC(=O)c1ccc(O)cc1", "Potency": "14.1 µM (active)"}
{"smiles": "O=C(CSc1n[nH]c(-c2ccccn2)n1)Nc1ccccc1", "Potency": "15.8 µM (active)"}
{"smiles": "O=C(CN1c2cccc3cccc(c23)S1(=O)=O)NCc1ccc(Cl)cc1", "Potency": "inactive"}
{"smiles": "O=C(/C=C/c1ccccc1)NC(=S)NNC(=O)c1cnccn1", "Potency": "7.94 µM (active)"}
{"smiles": "CCCCOc1ccc(CSC(=N)N)cc1Cl", "Potency": "25.1 µM (active)"}
{"smiles": "CC1CCN(Cc2c(C(=O)N/N=C/c3cc(Br)ccc3O)nnn2-c2nonc2N)CC1", "Potency": "0.794 µM (active)"}
{"smiles": "O=C(CSCC(=O)Nc1ccccc1)N/N=C/c1c(O)ccc2ccccc12", "Potency": "0.708 µM (active)"}
{"smiles": "O=[N+]([O-])c1ccc(O)c(/C=N/Nc2ccccn2)c1", "Potency": "0.631 µM (active)"}
{"smiles": "CN1CCC(N(C)C(=O)c2ccc(Cl)c(S(=O)(=O)N3CCc4ccccc43)c2)CC1", "Potency": "inactive"}
{"smiles": "COc1ccccc1C(=O)NNC1=C(C(=O)C(F)(F)F)CCC1", "Potency": "1.58 µM (active)"}
{"smiles": "CN1CCN(C(c2ccc(C(F)(F)F)cc2)c2ccc3cccnc3c2O)CC1", "note": "(configuration not stated)", "Potency": "7.94 µM (active)"}
{"smiles": "Cc1ccc(O)c(CNCCNCc2cc(C)ccc2O)c1", "Potency": "14.1 µM (active)"}
{"smiles": "CC(C)(C)NCC(=Cc1ccccc1)C(=O)c1ccccc1", "Potency": "1.41 µM (active)"}
{"smiles": "O=C(CNC(=O)c1ccccc1Br)N/N=C/c1ccccc1O", "Potency": "15.8 µM (active)"}
{"smiles": "Cc1cc(/C=N/n2cnnc2)c(C)n1-c1ccc(OCc2ccc(Cl)cc2Cl)cc1", "Potency": "7.94 µM (active)"}
{"smiles": "CCc1sc(C(=O)Nc2nc(-c3ccccn3)cs2)cc1C", "Potency": "8.91 µM (active)"}
{"smiles": "Cc1ccc(/C=C2/SC(=S)N(CCCC(=O)Nc3cc([N+](=O)[O-])ccc3O)C2=O)cc1", "Potency": "31.6 µM (active)"}
{"smiles": "O=[N+]([O-])c1c(Nc2ccccn2)cc(Cl)c2nonc12", "Potency": "7.94 µM (active)"}
{"smiles": "O=C(Nc1c(Cl)cccc1Cl)Oc1cccc2cccnc12", "Potency": "10 µM (active)"}
{"smiles": "CCN(CC)S(=O)(=O)c1cccc(C(=O)N/N=C(\\C)c2ccc(O)cc2O)c1", "Potency": "3.16 µM (active)"}
{"smiles": "COC(=O)c1ccc(/C=C2/SC(=S)N(CCCC(=O)Nc3ccccn3)C2=O)cc1", "Potency": "14.1 µM (active)"}
{"smiles": "Cc1ccc2nc(SCc3ccc([N+](=O)[O-])cc3)[nH]c2c1", "Potency": "inactive"}
{"smiles": "CC1CCCCN1S(=O)(=O)c1ccc(C(=O)Nc2nnc(-c3ccccc3Cl)o2)cc1", "note": "(configuration not stated)", "Potency": "2.51 µM (active)"}
{"smiles": "Cc1cccc2c1-c1sc(C(=O)Nc3ccccc3N3CCN(C)CC3)cc1CO2", "Potency": "25.1 µM (active)"}
{"smiles": "O=C(C1CCCCC1)N1CCN(c2ccnc3cc(Cl)ccc23)CC1", "Potency": "3.98 µM (active)"}
{"smiles": "COc1cccc2c1C(=N)c1c(O)c3c(c(O)c1C2=O)CC(O)(C(C)=O)CC3OC1CC(N)C(O)C(C)O1", "note": "(configuration not stated)", "Potency": "0.224 µM (active)"}
{"smiles": "COc1cccc2c1C(=O)c1c(O)c3c(c(O)c1C2=O)C[C@](O)(C(C)=O)C[C@H]3O[C@@H]1C[C@@H](N)[C@@H](O)[C@@H](C)O1", "Potency": "0.282 µM (active)"}
